# PubChem BioAssay (Tox21)
# Records with an inconclusive call do not appear. Where a call stands in place of a potency, no number is given. Active and inactive are the calls of the source. Calls follow the shape of the dose curve; as a rule, active = well fitted curve in the direction sought with a large enough effect in the repeat runs; inconclusive = weak or mixed curves; inactive = no such curve, though single readings can be large; an effect the other way counts as inactive or inconclusive.
# Legend:
# [1] = molecular target: Voltage-gated inwardly rectifying potassium channel KCNH2 (Homo sapiens) (UniProt Q12809); test: Human Ether-a-go-go-Related Gene (hERG) channel small molecule antagonists: fluorescence cell-based qHTS assay (AID 1671200); details: hERG-U2OS cells, FluxOR thallium flux fluorescence; series mostly up to 76.8 µM;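 also: hERG-expressing U2OS cells given a thallium stimulus after FluxOR II dye loading; nearly all actives have a fitted effect of over 50% in size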
# Chain of Voltage-gated inwardly rectifying potassium channel KCNH2 (Homo sapiens) (Q12809 whole entry, looked up): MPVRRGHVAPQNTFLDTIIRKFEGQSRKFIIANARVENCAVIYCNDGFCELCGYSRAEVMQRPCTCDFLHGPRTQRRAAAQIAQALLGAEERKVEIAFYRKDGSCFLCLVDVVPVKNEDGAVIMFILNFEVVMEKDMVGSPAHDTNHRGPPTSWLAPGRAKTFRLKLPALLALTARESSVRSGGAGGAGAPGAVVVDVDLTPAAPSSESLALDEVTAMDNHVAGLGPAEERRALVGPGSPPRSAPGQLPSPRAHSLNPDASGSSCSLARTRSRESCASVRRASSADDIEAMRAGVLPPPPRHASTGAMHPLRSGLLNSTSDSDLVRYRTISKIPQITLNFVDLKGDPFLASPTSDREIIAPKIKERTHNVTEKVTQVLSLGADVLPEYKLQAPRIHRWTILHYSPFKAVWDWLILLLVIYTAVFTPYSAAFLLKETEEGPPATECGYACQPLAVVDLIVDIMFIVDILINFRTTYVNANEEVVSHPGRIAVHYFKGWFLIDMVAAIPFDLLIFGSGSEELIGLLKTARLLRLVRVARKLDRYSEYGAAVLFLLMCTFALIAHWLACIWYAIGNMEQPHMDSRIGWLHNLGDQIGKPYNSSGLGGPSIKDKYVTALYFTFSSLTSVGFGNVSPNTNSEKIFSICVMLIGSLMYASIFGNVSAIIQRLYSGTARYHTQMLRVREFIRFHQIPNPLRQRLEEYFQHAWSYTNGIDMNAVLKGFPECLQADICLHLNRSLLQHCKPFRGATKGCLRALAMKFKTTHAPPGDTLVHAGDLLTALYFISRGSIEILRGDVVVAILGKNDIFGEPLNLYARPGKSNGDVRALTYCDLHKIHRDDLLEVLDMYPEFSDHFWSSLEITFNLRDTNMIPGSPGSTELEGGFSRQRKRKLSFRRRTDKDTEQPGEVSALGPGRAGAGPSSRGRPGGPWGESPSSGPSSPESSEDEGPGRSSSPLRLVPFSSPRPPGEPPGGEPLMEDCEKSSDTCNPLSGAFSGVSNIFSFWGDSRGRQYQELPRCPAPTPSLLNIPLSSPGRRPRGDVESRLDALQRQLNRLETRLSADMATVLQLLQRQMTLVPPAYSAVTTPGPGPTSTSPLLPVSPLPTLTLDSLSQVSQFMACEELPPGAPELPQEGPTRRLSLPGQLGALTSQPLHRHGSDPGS
# Outline: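 Measured: Tl+ flux via fluorescence (480/540 nm) in hERG-expressing U2OS cells after 1 h dye loading at room temperature.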
# [2] = molecular target: Cytochrome P450 1A2 (Homo sapiens) (UniProt P05177); test: Cytochrome P450 Family 1 Subfamily A Member 2 (CYP1A2) small molecule antagonists: luciferase reporter qHTS assay (AID 1671199); details: P450-Glo CYP1A2 enzyme, luciferin luminescence, 1 h; series mostly up to 115 µM; also: nearly all actives have a fitted effect of over 50% in size; also: potency is read from the fitted curve at half-maximal effect
# Chain of Cytochrome P450 1A2 (Homo sapiens) (P05177 whole entry, looked up): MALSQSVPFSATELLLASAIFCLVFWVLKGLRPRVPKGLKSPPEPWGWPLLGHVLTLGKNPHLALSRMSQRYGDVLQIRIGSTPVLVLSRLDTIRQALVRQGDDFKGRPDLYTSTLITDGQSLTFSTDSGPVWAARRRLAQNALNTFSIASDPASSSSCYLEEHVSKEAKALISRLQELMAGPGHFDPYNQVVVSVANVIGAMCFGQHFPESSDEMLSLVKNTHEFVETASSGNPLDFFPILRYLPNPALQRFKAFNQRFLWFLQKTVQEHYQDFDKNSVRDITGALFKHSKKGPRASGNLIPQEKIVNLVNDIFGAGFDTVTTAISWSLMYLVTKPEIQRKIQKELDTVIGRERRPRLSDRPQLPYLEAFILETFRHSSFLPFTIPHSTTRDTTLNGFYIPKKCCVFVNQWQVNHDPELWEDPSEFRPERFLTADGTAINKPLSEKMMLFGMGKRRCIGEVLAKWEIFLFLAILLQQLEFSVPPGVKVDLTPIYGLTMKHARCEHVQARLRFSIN
# Outline: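 Quantitative high-throughput format using the P450-Glo CYP1A2 system. Reaction initiated by NADPH regeneration solution, 1 h at room temperature, then stopped with detection reagent; luminescence measured 20 min later.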
# [3] = molecular target: Cytochrome P450 3A4 (Homo sapiens) (UniProt P08684); test: Cytochrome P450 Family 3 Subfamily A Member 4 (CYP3A4) small molecule antagonists: luciferase reporter qHTS assay (AID 1671201); details: P450-Glo CYP3A4 enzyme, luciferin luminescence, 1 h; series mostly up to 115 µM; also: nearly all actives have a fitted effect of over 50% in size
# Chain of Cytochrome P450 3A4 (Homo sapiens) (P08684 whole entry, looked up): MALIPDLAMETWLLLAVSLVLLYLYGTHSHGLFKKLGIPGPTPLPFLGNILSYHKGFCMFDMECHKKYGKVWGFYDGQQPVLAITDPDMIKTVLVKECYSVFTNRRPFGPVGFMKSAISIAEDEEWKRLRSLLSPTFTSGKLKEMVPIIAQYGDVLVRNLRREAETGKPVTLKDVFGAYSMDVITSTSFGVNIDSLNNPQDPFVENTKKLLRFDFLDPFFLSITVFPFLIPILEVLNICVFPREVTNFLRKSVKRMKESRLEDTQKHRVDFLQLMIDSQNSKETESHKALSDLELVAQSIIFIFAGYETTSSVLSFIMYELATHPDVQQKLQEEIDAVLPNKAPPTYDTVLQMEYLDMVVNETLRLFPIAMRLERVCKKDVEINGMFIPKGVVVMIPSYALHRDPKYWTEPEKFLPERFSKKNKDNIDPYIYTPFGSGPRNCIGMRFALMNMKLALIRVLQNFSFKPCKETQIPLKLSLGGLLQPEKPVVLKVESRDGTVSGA
# Outline: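 Setup: enzyme-substrate mix, compound pin transfer, 10 min RT. Reaction: NADPH regeneration solution, 1 h RT. Readout: detection reagent stops turnover, luminescence measured after 20 min, expressed in relative luminescence units.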
# [4] = molecular target: Cytochrome P450 2C19 (Homo sapiens) (UniProt P33261); test: Cytochrome P450 Family 2 Subfamily C Member 19 (CYP2C19) small molecule antagonists: luciferase reporter qHTS assay (AID 1671197); details: P450-Glo CYP2C19 enzyme, luciferin luminescence, 1 h; series mostly up to 115 µM; also: nearly all actives have a fitted effect of over 65% in size; also: potency is read from the fitted curve at half-maximal effect
# Chain of Cytochrome P450 2C19 (Homo sapiens) (P33261 whole entry, looked up): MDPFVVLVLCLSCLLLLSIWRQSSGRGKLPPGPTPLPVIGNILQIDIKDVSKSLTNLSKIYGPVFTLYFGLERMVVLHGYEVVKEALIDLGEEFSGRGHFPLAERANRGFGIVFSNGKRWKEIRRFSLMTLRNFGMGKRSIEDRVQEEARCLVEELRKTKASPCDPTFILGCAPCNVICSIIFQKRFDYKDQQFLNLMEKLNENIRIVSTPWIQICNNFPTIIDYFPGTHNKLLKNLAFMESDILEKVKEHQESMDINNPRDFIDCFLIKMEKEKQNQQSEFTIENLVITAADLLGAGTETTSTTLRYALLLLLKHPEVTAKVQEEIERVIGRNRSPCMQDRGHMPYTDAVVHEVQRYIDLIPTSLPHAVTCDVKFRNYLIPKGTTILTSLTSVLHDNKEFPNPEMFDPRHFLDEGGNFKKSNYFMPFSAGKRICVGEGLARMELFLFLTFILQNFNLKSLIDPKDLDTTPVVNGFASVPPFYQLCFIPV
# Outline: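 Enzyme-substrate mix with proluciferin substrate (P450-Glo CYP2C19 system) preincubated with compounds 10 min at room temperature; NADPH regeneration solution added, 37C for 1 h; detection reagent stops reaction, luminescence read after 20 min. Ketoconazole positive control.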
# [5] = molecular target: Cytochrome P450 2C9 (Homo sapiens) (UniProt P11712); test: Cytochrome P450 Family 2 Subfamily C Member 9 (CYP2C9) small molecule antagonists: luciferase reporter qHTS assay (AID 1671198); details: P450-Glo CYP2C9 enzyme assay, luciferin luminescence; series mostly up to 115 µM; also: nearly all actives have a fitted effect of over 50% in size
# Chain of Cytochrome P450 2C9 (Homo sapiens) (P11712 whole entry, looked up): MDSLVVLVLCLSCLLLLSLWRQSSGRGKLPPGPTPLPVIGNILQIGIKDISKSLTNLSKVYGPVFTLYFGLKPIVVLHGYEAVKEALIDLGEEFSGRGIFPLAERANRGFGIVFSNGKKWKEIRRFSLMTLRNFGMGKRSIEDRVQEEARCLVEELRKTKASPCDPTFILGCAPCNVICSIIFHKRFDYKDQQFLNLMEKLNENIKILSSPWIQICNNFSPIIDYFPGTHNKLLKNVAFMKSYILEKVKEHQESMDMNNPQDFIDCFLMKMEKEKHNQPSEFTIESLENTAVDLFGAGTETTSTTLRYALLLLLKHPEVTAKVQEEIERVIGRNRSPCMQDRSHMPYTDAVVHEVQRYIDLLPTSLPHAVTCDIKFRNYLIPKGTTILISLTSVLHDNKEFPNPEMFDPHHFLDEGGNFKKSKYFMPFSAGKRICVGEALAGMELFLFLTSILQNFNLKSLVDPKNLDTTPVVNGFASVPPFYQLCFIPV
# Outline: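 Enzyme-substrate mix preincubated with compound 10 min at room temperature; reaction started with NADPH regeneration solution, 1 h 37C. Luminescent luciferin product read after 20 min detection reagent.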
smiles,measurement,setting,value
CN=C(NC#N)NCCSCc1csc(N=C(N)N)n1,Potency,[1],inactive
CC(=O)N1CCN(c2ccc(O)cc2)CC1,Potency,[2],24.5 µM (active)
same,Potency,[1],inactive
same,Potency,[3],inactive
CCCCCCCCCCCCCCCCI,"activity change, negative = inhibition",[4],-28.1% [at 23.6 µM] (inactive)
same,"activity change, negative = inhibition",[5],-1.09% [at 23.6 µM] (inactive)
same,"activity change, negative = inhibition",[1],0.683% [at 15.8 µM] (inactive)
same,"activity change, negative = inhibition",[3],-0.102% [at 23.6 µM] (inactive)
O=C(O)c1ccccc1C(=O)OCc1ccccc1,Potency,[4],inactive
same,Potency,[2],inactive
same,Potency,[1],inactive
same,Potency,[3],inactive
C1CCN2C[C@@H]3C[C@@H](CN4CCCC[C@@H]34)[C@H]2C1,Potency,[1],inactive
CC(C)CCCCCCOC(=O)C1CCCCC1C(=O)OCCCCCCC(C)C (stereo not given),Potency,[4],inactive
same,Potency,[2],inactive
same,Potency,[1],inactive
CCOC(=O)C(=O)c1csc(NC=O)n1,Potency,[4],inactive
same,Potency,[5],inactive
same,Potency,[1],inactive
same,Potency,[3],inactive
CN(C)CCCNCCC#N,Potency,[5],inactive
same,Potency,[1],inactive
same,Potency,[3],inactive
Nc1cc(C(=O)O)ccc1Cl,Potency,[5],inactive
same,Potency,[2],inactive
same,Potency,[1],inactive
same,Potency,[3],inactive
CCS(=O)(=O)CCn1c([N+](=O)[O-])cnc1C,Potency,[1],inactive
Cc1ccc2c(c1)c1c3n2CCNC3CCC1 (stereo not given),Potency,[1],inactive
CCC(CO)CO,Potency,[4],inactive
same,Potency,[5],inactive
same,Potency,[1],inactive
same,Potency,[3],inactive
CCN(CCC#N)c1ccccc1,Potency,[4],8.94 µM (active)
same,Potency,[2],31.7 µM (active)
same,Potency,[1],inactive
same,Potency,[3],inactive
CC(C)CCCC(C)CC=O (stereo not given),Potency,[4],79.6 µM (active)
same,Potency,[2],inactive
same,Potency,[1],inactive
same,Potency,[3],inactive
CCCCCCCCCCCCCCCC(=O)NCCO,Potency,[1],inactive
CCC(=O)c1ccc(O)cc1,Potency,[4],inactive
same,Potency,[5],inactive
same,Potency,[1],inactive
same,Potency,[3],inactive
O=P(O)(O)OCC(O)CO (stereo not given),Potency,[4],inactive
same,Potency,[5],inactive
same,Potency,[1],inactive
same,Potency,[3],inactive
